Each structure is given as a SMILES string. In all, about 69,000 compounds went through this assay and about 8,600 (12%) showed an effect of 50% or more. Many of the other results were omitted from the sample, so strong results are more common in it than they were.

The subject of the test is Plasmodium berghei. Description: Screen against P. berghei liver stage (PbLuc), transformed with Luciferase, at 10uM. As to conditions: tested at 10 uM. In kind it is functional, HepG2.
For the compound `Cc1ccc(NC(=O)c2cc3c(=O)n(C)c(=O)n(C)c3nc2C)cc1Cl`, the INHIBITION is -6.83%. Regarding `CN(CC(N)=O)CC1(c2ccc(Br)cc2)CC1`, the INHIBITION is listed as -28.4%.

For the compound `CCC(C)NC(=O)c1ccn(COc2ccccc2Cl)n1` (configuration not stated), the INHIBITION is 34.2%. Regarding `Cc1nc(CN2CCN(C(=O)COCc3ccccc3)CC2)no1`, the INHIBITION was 4.2%. Take `c1ncc2c(n1)CN(c1ncnc3[nH]ccc13)CC2`: the INHIBITION was 32.7%. In the case of `COc1ccc(-c2cc(CN)ccc2F)c(OC)c1OC`, the INHIBITION is reported as 30.9%.

`Cc1noc(C)c1CN1CCC2(CC1)CC(Oc1cccnc1)C2`: the INHIBITION is 30.5%.

In the case of `CC1CN(C(=O)c2cnn(-c3ccccn3)c2C(C)C)CC(C)(C)O1` (configuration not stated), the INHIBITION was found to be 51.5%. In the case of `CN1CCCC1c1cccc(Cc2ccc(F)cc2)n1` (configuration not stated), the INHIBITION turned out to be 100%. For the compound `CS(=O)(=O)N1C[C@H]2CCCN(Cc3nccs3)[C@H]2C1`, the INHIBITION is given as 33.4%. In the case of `COc1cc(CN(C)C(=O)NC2CC2)ccc1SC`, the INHIBITION is recorded as 14.3%. As for `CSCC(=O)N1CCCC(c2cc(C)[nH]n2)C1` (configuration not stated), the INHIBITION came to 28%. Turning to `Cn1ccnc1CN1C[C@H](N2CCOCC2)[C@@H]2OCCC[C@@H]21`, the INHIBITION is listed as 37.8%. On to `CC(C)CCN1CCc2cc(C(=O)N(C)C)c(NCC3CC3)nc2CC1`, for which the INHIBITION is given as -35%. `OC1(CN2CCCC2)CCCN(Cc2ccc(F)cc2Cl)C1` (configuration not stated): the INHIBITION came to 13.7%. Regarding `CCCc1n[nH]c(C2CN(CCCS(=O)(=O)N(C)C)CCO2)n1` (configuration not stated), the INHIBITION turned out to be -21.7%. Regarding `CN1CCN(c2cc(CNC(=O)Cn3cccn3)ccn2)CC1`, the INHIBITION amounted to 37.8%.

In the case of `CC(SCC(=O)N(C)CC(=O)NC1CC1)c1ccccc1F` (configuration not stated), the INHIBITION worked out at 85.7%.

Consider `Cc1ccccc1N1CCCN(C(=O)c2cn(C)c3ccccc23)CC1`, for which the INHIBITION is -2.13%.

In the case of `Cn1nc(C(=O)N2CC(Oc3nc4c(Cl)cccc4s3)C2)ccc1=O`, the INHIBITION was 29.6%. With `c1ccc(Cc2noc(CN3CCOC(Cn4cccn4)C3)n2)cc1` (configuration not stated), the INHIBITION was 24%.

With `CN(C)S(=O)(=O)NCc1nn(CCN2CCCC2)c(=O)c2ccccc12`, the INHIBITION is given as 5.03%. For `Cc1cccnc1N1CCN(Cc2cc(O)c3cccc(F)c3n2)CC1`, the INHIBITION worked out at 18.6%.

Consider `CC(=O)N1[C@H](Cn2cncn2)C[C@@H]2CN(C(=O)c3ccoc3)CC[C@@H]21`, for which the INHIBITION is reported as -22.1%.

Consider `COc1ccc2c(c1)sc(=NC(=O)CSCC(=O)Nc1nccs1)n2C`, for which the INHIBITION was 51%. With `Cc1ccc(N2CCCC3(COCCN(c4cnccn4)C3)C2)nn1` (configuration not stated), the INHIBITION is listed as -22.1%. `O=C(NC1CC1)[C@H]1C[C@H]2OCC[C@H]2N(Cc2cccc3ccccc23)C1`: the INHIBITION is reported as 11.4%. For `Cc1nc(CN(C)C2CCN(Cc3cccc4c3OCCO4)C2)no1` (configuration not stated), the INHIBITION was found to be 29.4%. With `CN(CC(=O)NC(N)=O)CC1(c2ccc(Br)cc2)CC1`, the INHIBITION was -17.3%.

With `CS(=O)(=O)N1CCN(c2ccnc(N3CCCCC3)n2)CC1`, the INHIBITION is listed as 58.5%. With `O=C(Nc1cccc(OCc2cccc(F)c2)c1)C1COCCO1` (configuration not stated), the INHIBITION is listed as -47.4%. For the compound `Cn1ccnc1CN1CCOC(Cn2cccn2)C1` (configuration not stated), the INHIBITION was 7.08%.

Take `Cn1cc(CN2CCCC(CCc3ccccc3C(F)(F)F)C2)cn1` (configuration not stated): the INHIBITION came out at 43%.

Turning to `Clc1cccc(-c2noc(CCN3CCN(c4ccncc4)CC3)n2)c1`, the INHIBITION turned out to be 61.8%. For `Fc1cccc(OC2CCN(Cc3ncc[nH]3)CC2)c1`, the INHIBITION was 40%. For `COCCN1C(=O)C[C@H]2[C@H]1CCN2C(=O)c1ccc[nH]1`, the INHIBITION is given as 26.3%.

For `COC(=O)c1ccccc1S(=O)(=O)NC(=O)c1cccc2c1OCCO2`, the INHIBITION is recorded as -7.36%. Take `O=C(CSC1CCc2ccccc2NC1=O)NCc1cccs1` (configuration not stated): the INHIBITION stood at 3.13%. In the case of `C1CCC(CNC2CCSCC2)(N2CCOCC2)CC1`, the INHIBITION is listed as 51.1%.

Consider `COc1c(C(=O)N2CCOCC2)cnc2c1c(C)nn2C`, for which the INHIBITION is listed as 2.59%.

For the compound `Cn1ncc2cnn(CC(O)COCc3ccccc3Cl)c2c1=O` (configuration not stated), the INHIBITION was -30.1%.

Turning to `Cc1nn(C)c2nc(NCCN3CCCC(C(N)=O)C3)sc12` (configuration not stated), the INHIBITION is recorded as 20%.

Consider `CC(=O)NCC(=O)N1CCn2cc(CN3CCN(C)CC3)nc2C1`, for which the INHIBITION is given as 43.5%. The value for `O=C(CSC(F)(F)F)N1CCC2(CCCN(C3CCOCC3)C2=O)C1` (configuration not stated) was -36.6%; that for `CC(C)(C)c1n[nH]c(C2CN(C(=O)CCCn3cccn3)CCO2)n1` (configuration not stated) was 17%. In the case of `CCc1nc(C2CCCN2C(=O)c2csc(NC(C)=O)n2)no1` (configuration not stated), the INHIBITION was found to be -17%.

Regarding `O=S(=O)(NCc1ccc(S(=O)(=O)N2CCCC2)s1)c1cc(Cl)cc(Cl)c1`, the INHIBITION is on record as 40.6%. Turning to `Cc1ncsc1CN1CC[C@H]2OCC[C@@]2(C(=O)N2CCOCC2)C1`, the INHIBITION amounted to 11.4%. Turning to `COc1ccc(C(=O)NS(=O)(=O)c2cncc(Br)c2)cc1`, the INHIBITION came to -2.48%. The value for `O=C(CCO)N1CC[C@@H]2CN(C(=O)c3ccco3)CCO[C@@H]2C1` was 80%.

Consider `Fc1cccc(CN2CCOCC3(CCN(C4CCOCC4)C3)C2)c1` (configuration not stated), for which the INHIBITION was 58.1%.

In the case of `COC[C@]1(O)CCN(C2CCN(c3ccc(F)c(F)c3)CC2)CC1(C)C`, the INHIBITION turned out to be 39.4%.

The values are drawn from ChEMBL document CHEMBL4513216, “Probing the Open Global Health Chemical Diversity Library for Multistage-Active Starting Points for Next-Generation Antimalarials” (ACS Infect Dis, 2020).
